Sampled rows, rich in hits. Any-hit rate of the full collection: about 18%.
IL1B secr inh: inhibitors of inflammasome signaling (IL-1 beta secretion); THP-1 LPS/ATP IL-1B secretion, AlphaLISA, 16 h; hits give low values; hit rate 4.7% among 360,000; activity change, % at 57.5 µM; in the data active = activity change below about -50%; inconclusive = mostly about -30% to -49%
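Secreted IL-1B measured by AlphaLISA bead assay after 16 h compound exposure of THP-1 cells; compounds (final up to 57.5 uM) added 1 h before LPS (250 ng/mL) and ATP (1.25 mM) stimulation; lower signal means less secretion.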
TDP1 block: TDP1 (human) enzyme inhibition; hit rate 0.28% among 350,000; Q9NUW8; recombinant TDP1, AlphaScreen DNA substrate cleavage; Potency, µM (titrated, usually from 130 µM), most hits filed as inhibitors; note: nearly all actives have a fitted effect of over 40% in size
Target sequence (Q9NUW8 whole entry, looked up): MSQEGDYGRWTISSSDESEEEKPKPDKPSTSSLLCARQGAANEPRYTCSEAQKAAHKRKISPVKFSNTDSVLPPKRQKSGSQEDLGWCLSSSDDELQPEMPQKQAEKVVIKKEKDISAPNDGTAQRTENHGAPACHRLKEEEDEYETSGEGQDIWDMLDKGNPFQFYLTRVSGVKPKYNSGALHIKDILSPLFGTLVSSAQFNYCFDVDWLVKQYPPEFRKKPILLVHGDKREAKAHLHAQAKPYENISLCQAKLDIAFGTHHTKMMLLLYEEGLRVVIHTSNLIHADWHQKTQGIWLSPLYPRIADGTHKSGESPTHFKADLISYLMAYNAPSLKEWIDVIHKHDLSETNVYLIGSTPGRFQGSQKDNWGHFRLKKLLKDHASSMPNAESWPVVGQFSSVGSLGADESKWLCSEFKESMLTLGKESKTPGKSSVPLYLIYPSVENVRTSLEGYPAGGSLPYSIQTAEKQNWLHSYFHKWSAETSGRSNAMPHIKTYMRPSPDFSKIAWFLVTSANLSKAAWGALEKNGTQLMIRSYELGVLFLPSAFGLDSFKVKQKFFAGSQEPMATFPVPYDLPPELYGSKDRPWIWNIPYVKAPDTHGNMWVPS
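Enzyme-compound mixtures sat 15 min at room temperature, followed by a 5 min reaction with 15 nM final substrate and 10 min with AlphaScreen beads. Recombinant human Tdp1 was used at 1 nM final.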
TGFb inhibitor: TGF-b pathway inhibition; HepG2 CAGA-GFP TGF-b/SMAD3 reporter, GFP fluorescence, 18 h; TGF-beta stimulated, 500 pg/mL final; Potency, µM (doses to about 46.1 µM), usual class: inhibitors; hit rate 1.2% among 410,000; note: nearly all actives have a fitted effect of over 65% in size
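Inhibition was scored as loss of TGF-beta-induced (500 pg/mL final, 18 hours, 37 degrees C) GFP in HEPG2 cells carrying a CAGA-GFP reporter, in DMEM with 1% FBS. Well GFP was summed per cell; Activity was normalised to unstimulated and stimulated DMSO wells, then concentration-response fitting.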
DT40 TDP1 no CPT: qHTS for Inhibitors of human tyrosyl-DNA phosphodiesterase 1 (TDP1): qHTS in cells in absence of CPT; DT40 Tdp1-/- hTDP1 cells, no CPT, ATP luminescence, 48 h; Potency, µM (series often up to 46.2 µM), actives largely listed as inhibitors; hit rate 15% among 420,000; AID 686978, 2013; note: nearly all actives have a fitted effect of over 55% in size
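A cellular qHTS used chicken DT40 cells lacking endogenous Tdp1 but carrying stably transfected human TDP1. Compounds were applied without camptothecin, and cell growth kinetics were judged by ATP-dependent luminescence after ≥48 hr.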
HepG2 viability: HepG2 cytotoxicity, counter-screen for TGF-b inhibitors; HepG2 CAGA-GFP viability, ATP luminescence, 18 h; Potency, µM (titrated, usually from 46.1 µM), hits mostly cytotoxic; hit rate 0.76% among 410,000
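CellTiter-Glo luminescence gave cytotoxicity after 18 hours at 37 degrees C. The cells were HepG2 CAGA-GFP in 1% FBS DMEM, stimulated with 500 pg/mL TGF-beta after compound addition. %Activity was normalised to no-cell wells (complete cell-killing) and DMSO (no toxicity), and curves were fitted and classified.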
DT40 TDP1 CPT: growth inhibition of DT40 Tdp1-/-;hTDP1 cells with camptothecin (screen for TDP1 inhibitors). Potency, µM (series often up to 46.2 µM), most hits filed as inhibitors. chicken DT40 Tdp1-/-;hTDP1 cells + 20 nM CPT, ATP luminescence, 48 h. hit rate 12% among 420,000; note: nearly all actives have a fitted effect of over 55% in size
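Cell growth measured by CellTiter-Glo luminescence after a minimum 48 h, 37 C compound exposure with 20 nM CPT in Tdp1-knockout DT40 cells stably expressing hTDP1, seeded 400/well; qHTS titration format.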
A number is an active result; – = inactive; ? = inconclusive; · = not tested or not shown; [ ] = dose if it differs, or a comment. Unless noted, calls come from the whole dose curve; as a rule, active = well fitted curve in the direction sought with a large enough effect; inconclusive = small, poorly fitted or top-dose-only effect, or another doubt; inactive = no such curve, though single readings can be large; an effect the other way counts as inactive or inconclusive.

SMILES | IL1B secr inh | TDP1 block | TGFb inhibitor | DT40 TDP1 no CPT | HepG2 viability | DT40 TDP1 CPT
CN(C)C=Nc1c(I)cc(I)c(CCC(=O)O)c1I | · | · | · | – | · | –
O=C1/C(=C\c2ccc(-c3ccccc3[N+](=O)[O-])o2)C(c2ccccc2)=NN1c1ccccc1 | – | – | – | – | – | –
Cc1cc2ncn(/N=C/c3ccc([N+](=O)[O-])s3)c2cc1C | – | – | – | 8.2µM | – | ?
CCOC(=O)c1c(C)n(C)c2ccc(OCC(O)Cn3c(C)nc4ccccc43)cc12 (centres undefined) | -54 | – | ? | 18µM | – | ?
COc1cc2c(NC3CCN(C)CC3)nc(N3CCN(C)CC3)nc2cc1OCCOCCN(C)C | · | · | ? | – | – | –
Cc1nn(CCCC(=O)N2CCN(c3ccc(F)cc3)CC2)c(C)c1[N+](=O)[O-] | – | – | – | 21µM | – | 16µM
Cc1ccc(Cl)cc1NC(=O)CCn1c(=O)c2cccn2c2cccnc21 | · | – | – | ? | – | ?
C=CCn1c(C)cc(C(=O)CSc2nc3ccccc3[nH]2)c1C | -65.4 | – | – | 9.2µM | – | 20.6µM
COc1cc(/C=C(\C#N)c2nc3ccccc3[nH]2)ccc1OCc1cccc(C(F)(F)F)c1 | · | – | ? | 9.2µM | – | 12µM
O=C(NCC1CCCO1)c1ccccc1NS(=O)(=O)c1ccc(F)cc1 (centres undefined) | – | – | – | – | – | –
Cc1cccc(N2CCN(C(=O)c3ccc(CS(=O)c4cccc(Cl)c4)o3)CC2)c1C (centres undefined) | · | – | ? | 0.92µM | – | 0.82µM
COc1ccc2c(c1)C(=O)[C@@H](OC(=O)NS(=O)(=O)c1ccc(C)cc1)[C@H](c1ccc(OC)c(Br)c1)O2 | · | – | · | · | · | ·
CC(=O)c1c(C)[nH]c(C(=O)Nc2ccc3c(c2)OCCO3)c1C | ? | – | – | – | – | –
S=C(Nc1ccccc1)N1CCN(c2ccccc2)CC1 | – | · | – | ? | – | ?
Cc1ccc(C(=O)NCC(c2ccc3c(c2)OCO3)N2CCOCC2)cc1C (centres undefined) | · | – | – | 10µM | – | 21µM
CC(=O)c1ccc(NC(=O)Cn2cnc3nc4c(cc3c2=O)CC(C)CC4)cc1 (centres undefined) | · | – | – | – | – | –
COc1ccc2[nH]c3c(c2c1)CCN1C(=O)C(CC(=O)NCCN2CCOCC2)C[C@H](C(=O)N2CCOCC2)[C@@]31C (some centres undefined) | – | – | ? | – | – | –
Cc1nn(C)c(C)c1/C=C(\C#N)S(=O)(=O)c1ccc(F)cc1 | – | · | – | – | – | –
O=C(Cn1c(SCCOc2ccccc2)nc2ccccc21)N1CCOCC1 | · | – | – | – | – | –
CC(C)C(NS(C)(=O)=O)c1nnc2n1CCN(Cc1cccc3ncccc13)CC2 (centres undefined) | · | · | · | – | · | –
CC(C)n1nnnc1SCC(=O)N(C)C1CCS(=O)(=O)C1 (centres undefined) | – | – | – | – | – | –
Cc1ccc(Cc2c(C)nn(-c3nc(C)c(C(=O)N4CCCCC4C)s3)c2C)cc1 (centres undefined) | · | – | – | 15µM | – | ?
Cc1cc(=O)[nH]c2ccc(O)cc12 | · | · | – | – | – | 0.35µM
COc1cccc(Nc2nc(-c3sc(N)nc3C)cs2)c1 | – | – | – | ? | – | 23µM
O=C(c1ccc(Cn2cc(Br)cn2)o1)N1N=C(C(F)F)CC1(O)C(F)F (centres undefined) | – | – | – | ? | – | 20µM
COc1ccc(NC(=O)C2CCCN2C(=O)Oc2ccccc2)cc1 (centres undefined) | – | – | – | – | – | –
C(C#CCCCCCCCCC[n+]1ccccc1)#CCCCCCCCCC[n+]1ccccc1 | -95 | – | 11µM | 3.3µM | – | 3.3µM
CC1(C(=O)NC2CCCCCC2)CCN1C(=O)C1(c2ccccc2)CC1 (centres undefined) | – | · | – | 18.4µM | – | 11.6µM
O=c1[nH][nH]c(-c2ccccc2O)c1C(C[N+](=O)[O-])c1ccc(Br)cc1 (centres undefined) | ? | – | ? | 2.6µM | – | 3.3µM

Assay outcomes (PubChem BioAssay)
